Source: PubChem BioAssay (several laboratories)
Only a selection was taken, and hits are over-represented in it overall.
GIRK2 act: Activates human GIRK2-containing potassium channels; P48051; activation (% efficacy), % for hits at 37.5 µM; 34,000 tested, under 10 active; HEK293 GIRK2/NPY4 cells, thallium flux fluorescence;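 active = primary screen hit, no activity in plain HEK293 cells, and in GIRK2-only cells above 5% efficacy rising with concentration; inactive = the rest, including fluorescent compounds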;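 also: efficacy is normalized control-subtracted fluorescence 15 s after thallium addition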
Target sequence (P48051 whole entry, looked up): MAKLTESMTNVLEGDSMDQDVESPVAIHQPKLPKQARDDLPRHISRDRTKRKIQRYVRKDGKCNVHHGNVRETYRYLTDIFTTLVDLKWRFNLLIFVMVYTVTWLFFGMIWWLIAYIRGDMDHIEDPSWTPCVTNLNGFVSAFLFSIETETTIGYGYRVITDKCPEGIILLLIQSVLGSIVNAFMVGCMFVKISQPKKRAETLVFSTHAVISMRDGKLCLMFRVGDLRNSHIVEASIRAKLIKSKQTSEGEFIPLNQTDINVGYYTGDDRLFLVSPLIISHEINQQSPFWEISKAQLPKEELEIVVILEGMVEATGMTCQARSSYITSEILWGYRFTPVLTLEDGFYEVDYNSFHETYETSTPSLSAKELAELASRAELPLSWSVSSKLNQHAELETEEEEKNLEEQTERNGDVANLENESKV
GluA2 TARP mod: modulators of AMPA receptor GluA2-stargazin complexes | O88602+P19491 | HEK293 GluA2+stargazin, membrane potential dye (FDSS), glutamate EC50; hits were called plate by plate, in both directions | AID 1259245 | calls only at 30 µM | 40,000 compounds, 3.5% hits;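 active = any of four per-well response measures lying three or more SD from its plate-wide compound average, in either direction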
An asterisk follows results filed as active; i = inactive; . = no result shown; + = active, no number.

SMILES	GIRK2 act	GluA2 TARP mod
CCOCCn1c(=NC(=O)c2cc(C)no2)sc2cc(F)ccc21	i	i
COc1ccc(-c2ccc(=O)n(CCNS(=O)(=O)c3c(C)cc(C)cc3C)n2)cc1	.	i
COc1ccc(Cn2c(C)nc3c(c(=O)c4ccccc4n3C)c2=O)cc1	.	+
CN1C(=O)C(=C2C=C(c3ccccc3)N(Cc3ccco3)C3=C2CCCC3)C(=O)N(C)C1=O	.	+
O=C(CSc1nc(-c2ccco2)cc(C(F)(F)F)n1)N1CCSCC1	.	i
O=C(C1CC1)N1CCc2ccc(NS(=O)(=O)c3ccc(Cl)s3)cc21	i	+
COc1cccc(C(=O)Nc2nnc(-c3cc(C)nn3C)o2)c1OC	i	.
COc1ccc(OCCn2c(C3CC(=O)N(C(C)(C)C)C3)nc3ccccc32)cc1 (stereo not given)	.	i
O=[N+]([O-])c1ccccc1S(=O)(=O)NCC1COC2(CCCCC2)O1 (stereo not given)	i	i
COc1ccccc1CNC(=O)C(=O)NCC1CCN(C)CC1	i	i
Cc1cccc(Nc2ccc(N3CCN(C(=O)Cc4c[nH]c5ccccc45)CC3)nn2)n1	i	+
CCCn1c(=O)c2c(nc3n(-c4ccc(OC)cc4OC)c(C)c(C)n23)n(C)c1=O	.	i
COc1ccc(CCNC(=O)Cn2c(=O)n(-c3ccc(C)cc3)c(=O)c3ccccc32)cc1OC	.	i
COc1ccc(/C=C\C(=O)Nc2cc(C3CC3)nn2-c2nc(C(C)C)cc(=O)[nH]2)cc1OC	i	+
CCCCOc1ccc(C(=O)Nc2nnc(-c3ccc(OC)c(OC)c3)o2)cc1	i	i
CCc1cccc2sc(N(Cc3ccncc3)C(=O)c3ccc(C#N)cc3)nc12	i	+
COc1ccc(C(=O)NCCOc2cc(C)cc(C)c2)c(OC)c1	i	+
CSc1ccc(CNC(=O)c2ccc3c(=O)n4c(nc3c2)SCC4)cc1	i	i
COc1nn(C)cc1C(=O)N(CC1CCCO1)c1nc2c(C)ccc(C)c2s1 (stereo not given)	.	i
COC(=O)c1ccc(CSc2c(CC(C)C)cnc3c2c(=O)n(C)c(=O)n3C)cc1	.	i
COc1coc(C(=O)Nc2ccc3c(c2)OCCO3)cc1=O	i	i
CCn1ccc(C(=O)Nc2sc3c(c2-c2nc4ccccc4s2)CCN(C)C3)n1	.	+
O=C(NCC(O)c1ccsc1)C1CC1 (stereo not given)	i	i
COc1ccc(S(=O)(=O)N2CCN(c3ccc(Nc4ccccn4)nn3)CC2)cc1	i	i
CCOc1ccc(CC(=O)Nc2nc3c(OC)ccc(OC)c3s2)cc1	.	i
SMILES	GIRK2 act	GluA2 TARP mod
CCCCN1CC(c2nc3ccccc3n2CCOc2cccc(OC)c2)CC1=O (stereo not given)	.	i
COc1ccc(C(=O)Nc2nnc(-c3cc(C)n(C)n3)o2)cc1OC	i	+
COc1ccc(-n2nnnc2SC(C)C(=O)Nc2ccc(C(=O)O)cc2)cc1 (stereo not given)	.	+
CC(C)NC(=O)Cn1cc(-c2nc(-c3cnccn3)no2)ccc1=O	i	i
CCOc1ccc(OCC)c(S(=O)(=O)NCCn2nc(-c3ccc(OC)cc3)ccc2=O)c1	.	+
CCOC(=O)C1CCN(C(=S)Nc2ccccc2OC)CC1	.	+
COC(=O)c1sccc1S(=O)(=O)N(CC(=O)Nc1ccccc1OC)c1ccccc1	i	i
COC(=O)CCc1c(C)nc2ncnn2c1C	i	i
Cn1c(=O)c2cc(C(=O)NCCCCO)sc2n(C)c1=O	i	+
COc1cccc(C(=O)Nc2nnc(-c3cc(OC)c(OC)c(OC)c3)o2)c1	.	+
O=C(NCC1CCN(c2ncccn2)CC1)c1ccc2c(c1)OCO2	i	i
Cn1c(-c2ccccc2)nn(CCNC(=O)c2cccs2)c1=O	i	i
COCCOC(=O)C1=C(C)NC(=O)NC1c1ccccc1 (stereo not given)	.	i
COc1cccc(C(CNC(=O)c2cc(-c3ccccc3)on2)N2CCOCC2)c1 (stereo not given)	i	i
O=C(NCCN1CCOCC1)C(=O)Nc1ccc(F)c([N+](=O)[O-])c1	i	i
O=C(/C=C/c1ccccc1Cl)N1CCC(c2cccs2)CC1	i	i
COc1ccc(CCNC(=O)CS(=O)(=O)c2ccc(Br)s2)cc1OC	i	i
CCOC(=O)Cn1c(=NC(=O)c2c(C)cnn2C)sc2cc(F)ccc21	i	.
O=C(NCCCO)C(=O)NC1CC1	.	i
COc1ccc(-c2noc(Cn3ccn4nc(-c5ccc(C)cc5)cc4c3=O)n2)c(OC)c1	i	.
CSCCC(C)(O)CNC(=O)c1ccccc1Cl (stereo not given)	i	i
CCC(=O)N(CCC1(c2ccc(OC)cc2)CCOC(C)(C)C1)Cc1ccc(Cl)cc1 (stereo not given)	.	+
COc1ccc(S(=O)(=O)CC(=O)Nc2nc(-c3ccc4c(c3)OCO4)cs2)cc1	i	i
Cc1cccc(NC(=O)N2CCN(c3ccc4nncn4n3)CC2)c1C	i	i
COc1ccc(N=C(NN)c2ccccc2)cc1	.	i
SMILES	GIRK2 act	GluA2 TARP mod
COc1ccc(S(=O)(=O)N2CCSC2c2ccc(Br)cc2)cc1 (stereo not given)	.	i
CCOc1ccc2c(c1)sc(=NC(=O)c1ccc(S(=O)(=O)C(C)C)cc1)n2CCOC	i	+
CCN1CC(c2nc3ccccc3n2Cc2ccc(Cl)cc2Cl)CC1=O (stereo not given)	.	+
CC1CCN(S(=O)(=O)c2ccc(-c3nc(C#N)c(N4CCOCC4)o3)cc2)CC1	i	i
CC(c1ccccc1)n1c(N2CCCCC2)nc2c1c(=O)n(C)c(=O)n2C (stereo not given)	i	+
CC(C)CS(=O)(=O)NCC1(c2cccs2)CCOCC1	i	i
Cc1csc(C(=O)NCC2CCN(C(=O)c3cc4ccccc4o3)CC2)c1	i	+
O=C(c1nnn(-c2ccc(F)cc2)c1-c1ccncc1)N1CCN(c2ccccc2F)CC1	i	i
CN(C1CCCC1)S(=O)(=O)c1ccc(C(=O)Nc2cccc3ccccc23)cc1	.	i
Cc1cc(C)c2c(n1)nn1c(NC(C)c3ccccc3)cc(C)nc21 (stereo not given)	i	i
CCN(CC)c1ccc(NC(=O)c2csc3c2CCCC3)cc1	.	i
O=C(c1ccco1)N(CCN1CCOCC1)c1nc2ccc(Cl)cc2s1	.	+
CCN1C(=O)c2cc(NC(=O)c3cc(-c4ccccc4)on3)ccc2Oc2ccccc21	i	i
O=C1c2ccccc2C(O)(Cc2ccccc2)N1CCCN1CCOCC1 (stereo not given)	.	i
COc1ccc(S(=O)(=O)CC(=O)Nc2ccc3c(c2)C(=O)NC3=O)cc1	i	i
O=C(CC1CCCCN1S(=O)(=O)c1ccccc1)NCCC1=CCCCC1 (stereo not given)	i	+
Cc1nccn1CC1CCN(S(=O)(=O)c2cccs2)CC1	i	i
Cc1cc(C)cc(-n2ccnc(SCC(=O)Nc3c(C)cc(C)cc3C)c2=O)c1	.	+
NC(=O)Cc1csc(NC(=O)COc2ccc3c(c2)C(=O)CC3)n1	i	+
O=S(=O)(NCC1COC2(CCCCC2)O1)c1ccc(Cl)cc1 (stereo not given)	i	+
COc1ccc(OC)c2sc(N(CCN3CCOCC3)C(=O)c3ccc([N+](=O)[O-])s3)nc12	.	i
